{"source": "PubChem BioAssay AID652233", "about": "(Johns Hopkins Ion Channel Center, 2013)", "note": "In all, about 2,300 compounds went through this assay and fewer than 10 were called active.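 Rule for the calls: active = yellow fluorescent protein signal ratio exceeding the buffer control mean by over 5 SD of those controls; inactive = the rest.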 Not all results are given here.", "data": [{"assay": "iodide YFP quench changes in parental YFP-HEK293, counter-screen for TMEM16A inhibitor project, cell-based (AID 652233);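 note: ratio is mean of duplicate wells from kinetic YFP trace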", "details": "ionomycin, at 10 µM", "values": [{"smiles": "O=C(Nc1ccccc1)c1ccccc1NC(=O)C(F)(F)F", "YFP ratio F(max-min)/F0": "-0.833 (inactive)"}, {"smiles": "Cn1c(CN2CCOCC2)nc2cc(NC(=O)c3ccc(Cl)cc3)ccc21", "YFP ratio F(max-min)/F0": "-0.87 (inactive)"}, {"smiles": "Cc1ccc(C(=O)O)cc1-c1ccc(/C=C2\\SC(=O)N(CC(=O)Nc3ccc4c(c3)OCO4)C2=O)o1", "YFP ratio F(max-min)/F0": "-1.05 (inactive)"}, {"smiles": "CCc1cc2c(N3CCN(c4nnc(CC)s4)CC3)ncnc2s1", "YFP ratio F(max-min)/F0": "-1.01 (inactive)"}, {"smiles": "Cc1ccc(-c2csc(-c3c[nH]c4ccccc34)n2)cc1", "YFP ratio F(max-min)/F0": "-0.919 (inactive)"}, {"smiles": "CN(Cc1cccnc1)C(=O)c1cc(COc2ccc3ncccc3c2)on1", "YFP ratio F(max-min)/F0": "-0.909 (inactive)"}, {"smiles": "CCOC(=O)C1CCN(c2ncnc3c2oc2ccc(Br)cc23)CC1", "YFP ratio F(max-min)/F0": "-1.19 (inactive)"}, {"smiles": "O=C1NC(=O)C2C1C(c1ccc([N+](=O)[O-])cc1)=NN2Cc1ccccc1", "note": "(stereo not drawn)", "YFP ratio F(max-min)/F0": "-1.22 (inactive)"}, {"smiles": "Cc1ccc2c(c1)N(CC(=O)N1CCCc3ccccc31)C(=O)C(C)O2", "note": "(stereo not drawn)", "YFP ratio F(max-min)/F0": "-1.08 (inactive)"}, {"smiles": "O=S1(=O)CCN(Cc2ccccc2Cl)CC1", "YFP ratio F(max-min)/F0": "-0.979 (inactive)"}, {"smiles": "N#Cc1nc(N)nc(N(c2ccccc2)c2ccccc2)n1", "YFP ratio F(max-min)/F0": "-1.24 (inactive)"}, {"smiles": "CCCOc1ccc(Cc2c(Cl)nc(SC)nc2NC)cc1", "YFP ratio F(max-min)/F0": "-1.09 (inactive)"}, {"smiles": "Cc1ccc(NC(=O)CN(C)CC(=O)Nc2cccc(F)c2)cc1[N+](=O)[O-]", "YFP ratio F(max-min)/F0": "-0.913 (inactive)"}, {"smiles": "CCN(CC)S(=O)(=O)c1ccc(N(C)Cc2ccc(C(F)(F)F)cc2)nc1", "YFP ratio F(max-min)/F0": "-1.04 (inactive)"}, {"smiles": "CC1CCN(C(=O)c2ccc(CSc3ccc(Cl)cc3)cc2)CC1", "YFP ratio F(max-min)/F0": "-0.991 (inactive)"}, {"smiles": "COc1ccc(-n2c(C)cc(C(=O)CSc3nnc(-c4cccs4)o3)c2C)cc1", "YFP ratio F(max-min)/F0": "-1.16 (inactive)"}, {"smiles": "CCn1nccc1C(=O)Nc1ccc(S(=O)(=O)NC23CC4CC(CC(C4)C2)C3)cc1", "YFP ratio F(max-min)/F0": "-1.03 (inactive)"}, {"smiles": "O=C(CN1CCN(C(=S)NC2CCCC2)CC1)Nc1ccc(Oc2ccccc2)cc1", "YFP ratio F(max-min)/F0": "-1.09 (inactive)"}, {"smiles": "Cc1ccc(N)cc1-n1c(C)ccc1C", "YFP ratio F(max-min)/F0": "-1.02 (inactive)"}, {"smiles": "CN(C)c1cc[n+](Cc2ccccc2)cc1", "YFP ratio F(max-min)/F0": "-1.12 (inactive)"}, {"smiles": "Cn1c(CCN2CCCCCC2)nc2cc(NC(=O)Nc3ccccc3)ccc21", "YFP ratio F(max-min)/F0": "-1.1 (inactive)"}, {"smiles": "COc1cc(CC(=O)Nc2nc(-c3ccc(F)c(F)c3)cs2)cc(OC)c1OC", "YFP ratio F(max-min)/F0": "-1.01 (inactive)"}, {"smiles": "S=C(NCC1CCCO1)N1CCN(c2ccc(Cl)c(Cl)c2)CC1", "note": "(stereo not drawn)", "YFP ratio F(max-min)/F0": "-0.789 (inactive)"}, {"smiles": "O=c1cc(C(F)(F)F)[nH]c(=O)n1C1CCCCC1", "YFP ratio F(max-min)/F0": "-1.23 (inactive)"}, {"smiles": "CCCc1cc(=S)n2c([nH]c3ccccc32)c1C#N", "YFP ratio F(max-min)/F0": "-0.888 (inactive)"}, {"smiles": "Cc1ccc(NC(=O)C(C)c2cccc(C(=O)c3ccccc3)c2)cc1", "note": "(stereo not drawn)", "YFP ratio F(max-min)/F0": "-1.26 (inactive)"}, {"smiles": "Cc1nc(CNS(=O)(=O)c2ccc(Oc3ccccc3)cc2)cs1", "YFP ratio F(max-min)/F0": "-1.1 (inactive)"}, {"smiles": "C=CCSc1nsc(NC(=O)Nc2cccc(C(C)=O)c2)n1", "YFP ratio F(max-min)/F0": "-1.12 (inactive)"}, {"smiles": "O=C(O)c1ccc(NC(=O)C2CCCCC2)cc1", "YFP ratio F(max-min)/F0": "-1.22 (inactive)"}, {"smiles": "Fc1ccc2[nH]c3c(N4CCSCC4)ncnc3c2c1", "YFP ratio F(max-min)/F0": "-1.05 (inactive)"}, {"smiles": "CCCC(=O)Nc1ccccc1N1CCN(C(=O)c2ccccc2)CC1", "YFP ratio F(max-min)/F0": "-1.02 (inactive)"}, {"smiles": "COc1ccc(-c2nc(CCNC(=O)c3ccc(Br)o3)cs2)cc1", "YFP ratio F(max-min)/F0": "-1.06 (inactive)"}, {"smiles": "COc1ccc(NC(=O)C2=CC(c3ccc(OC)c(OC)c3)=NS(=O)(=O)N2C)cc1", "YFP ratio F(max-min)/F0": "-1.13 (inactive)"}, {"smiles": "Cc1[nH]n(-c2cccc(Cl)c2)c(=O)c1-c1ccc(Cl)cc1", "YFP ratio F(max-min)/F0": "-0.864 (inactive)"}, {"smiles": "CCOC(=O)C1=C(CN2CCc3ccccc32)NC(=O)NC1c1cccc([N+](=O)[O-])c1", "note": "(stereo not drawn)", "YFP ratio F(max-min)/F0": "-1.14 (inactive)"}, {"smiles": "Cc1ccc(C)c(N2CCN(C(=O)CCCCn3c(=O)[nH]c4ccccc4c3=O)CC2)c1", "YFP ratio F(max-min)/F0": "-1 (inactive)"}, {"smiles": "CSc1nnc2c(n1)OC(c1ccsc1)N(C(C)=O)c1ccccc1-2", "note": "(stereo not drawn)", "YFP ratio F(max-min)/F0": "-1.24 (inactive)"}, {"smiles": "CC(=O)c1cc(CN2CCC(C(=O)Nc3cccc(-c4cscn4)c3)CC2)cs1", "YFP ratio F(max-min)/F0": "-0.907 (inactive)"}, {"smiles": "Cc1cccc(-n2c(SCC(N)=O)nc3c(c2=O)C2(CCCCC2)Cc2ccccc2-3)c1", "YFP ratio F(max-min)/F0": "-0.969 (inactive)"}, {"smiles": "COc1ccc(C(=O)NC2CCCc3c2cnn3-c2cccc(C)c2C)c(OC)n1", "note": "(stereo not drawn)", "YFP ratio F(max-min)/F0": "-0.94 (inactive)"}, {"smiles": "CCOC(=O)C(Sc1ncc(C#N)c(N)n1)C(C)C", "note": "(stereo not drawn)", "YFP ratio F(max-min)/F0": "-1.02 (inactive)"}, {"smiles": "O=C(NCCc1ccc2c(c1)OCCO2)c1cc2ccccc2o1", "YFP ratio F(max-min)/F0": "-0.931 (inactive)"}, {"smiles": "COc1ccc(Cl)cc1NC(=O)CCS(=O)(=O)c1cc2c(cc1C)NC(=O)CO2", "YFP ratio F(max-min)/F0": "-0.855 (inactive)"}]}]}
